# Experimental data: the supplement of paper PMC9492666
# Structures can show the parent of a compound that is named as a salt.
# System: HCC1937
# Test: relative cell viability, compound + erastin, vs DMSO (fraction of DMSO control); higher = less growth inhibition
# Conditions: 72 h
# 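Further: viability read by CCK-8 kit in 96-well plates, part of a combination screen pairing lipid-metabolism-targeting compounds with erastin.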
row,SMILES,relative cell viability
1,C[C@H](CCCC(C)(C)O)[C@H]1CC[C@H]2[C@@H]3CC=C4C[C@@H](O)CC[C@]4(C)[C@H]3CC[C@]12C [25-Hydroxycholesterol] + CCOc1ccccc1-n1c(C(C)N2CCN(C(=O)COc3ccc(Cl)cc3)CC2)nc2ccccc2c1=O [erastin],0.745
2,CN1CCN(C(=O)C2C(C(=O)O)[C@H]3CC[C@@H]2O3)CC1 (stereo partly drawn) + CCOc1ccccc1-n1c(C(C)N2CCN(C(=O)COc3ccc(Cl)cc3)CC2)nc2ccccc2c1=O [erastin],0.278
3,CC(C)CCC[C@@H](C)[C@H]1CC[C@H]2[C@@H]3CCC4=CC(=NO)CC[C@]4(C)[C@H]3CC[C@]12C [Olesoxime] + CCOc1ccccc1-n1c(C(C)N2CCN(C(=O)COc3ccc(Cl)cc3)CC2)nc2ccccc2c1=O [erastin],0.673
4,O=C(c1ccc(-c2nc3ccc(F)cc3o2)cc1)N1CCN(C(=O)C2(O)CC2)CC1 + CCOc1ccccc1-n1c(C(C)N2CCN(C(=O)COc3ccc(Cl)cc3)CC2)nc2ccccc2c1=O [erastin],0.588
5,O=C(O)CCn1c2c(c3ccccc31)C[C@H](NS(=O)(=O)c1ccc(F)cc1)CC2 [Ramatroban] + CCOc1ccccc1-n1c(C(C)N2CCN(C(=O)COc3ccc(Cl)cc3)CC2)nc2ccccc2c1=O [erastin],0.494
6,O=c1oc2ccccc2cc1O [3-Hydroxycoumarin] + CCOc1ccccc1-n1c(C(C)N2CCN(C(=O)COc3ccc(Cl)cc3)CC2)nc2ccccc2c1=O [erastin],0.61
7,NNC(=O)c1nn(Cc2ccc(Cl)cc2Cl)c2ccccc12 [Adjudin] + CCOc1ccccc1-n1c(C(C)N2CCN(C(=O)COc3ccc(Cl)cc3)CC2)nc2ccccc2c1=O [erastin],0.557
8,CCC1C(O)C2C3CCC(C(C)CCO)C3(C)CCC2C2(C)CCC(O)CC12 (stereo not drawn) + CCOc1ccccc1-n1c(C(C)N2CCN(C(=O)COc3ccc(Cl)cc3)CC2)nc2ccccc2c1=O [erastin],0.656
9,Cc1cccc(Nc2cc(Cl)nc(SCC(=O)O)n2)c1C [Pirinixic Acid] + CCOc1ccccc1-n1c(C(C)N2CCN(C(=O)COc3ccc(Cl)cc3)CC2)nc2ccccc2c1=O [erastin],0.602
10,CCN(CC)Cc1ccc(C(=O)N(CCc2ccccc2OC)[C@@H]2CCNC2)cc1 + CCOc1ccccc1-n1c(C(C)N2CCN(C(=O)COc3ccc(Cl)cc3)CC2)nc2ccccc2c1=O [erastin],0.872
11,Nc1ncnc2c1ncn2[C@@H]1O[C@H](COP(=O)(O)O)[C@@H](O)[C@H]1O [Adenosine 5'-monophosphate] + CCOc1ccccc1-n1c(C(C)N2CCN(C(=O)COc3ccc(Cl)cc3)CC2)nc2ccccc2c1=O [erastin],0.642
12,CCCc1c(-c2ccccc2)[nH]n(-c2ccccn2)c1=O [APX-115 free base] + CCOc1ccccc1-n1c(C(C)N2CCN(C(=O)COc3ccc(Cl)cc3)CC2)nc2ccccc2c1=O [erastin],0.615
13,O=P(O)(O)OC(CO)CO [β-Glycerol phosphate disodium salt pentahydrate] + CCOc1ccccc1-n1c(C(C)N2CCN(C(=O)COc3ccc(Cl)cc3)CC2)nc2ccccc2c1=O [erastin],0.614
14,COc1cccc(CNc2ccc(S(=O)(=O)Nc3nc4ccccc4s3)cc2)c1O + CCOc1ccccc1-n1c(C(C)N2CCN(C(=O)COc3ccc(Cl)cc3)CC2)nc2ccccc2c1=O [erastin],0.639
15,CCN(CC)CCCC(C)Nc1c2ccc(Cl)cc2nc2ccc(OC)cc12 (stereo not drawn) [Quinacrine dihydrochloride] + CCOc1ccccc1-n1c(C(C)N2CCN(C(=O)COc3ccc(Cl)cc3)CC2)nc2ccccc2c1=O [erastin],0.164
16,NC(=O)c1ncn([C@@H]2O[C@H](CO)[C@@H](O)[C@H]2O)c1N [AICAR (Acadesine)] + CCOc1ccccc1-n1c(C(C)N2CCN(C(=O)COc3ccc(Cl)cc3)CC2)nc2ccccc2c1=O [erastin],0.85
17,Cc1nc2c([nH]1)c(=O)n(C)c(=O)n2Cc1ccco1 [Furafylline] + CCOc1ccccc1-n1c(C(C)N2CCN(C(=O)COc3ccc(Cl)cc3)CC2)nc2ccccc2c1=O [erastin],0.672
18,CC1=C(C)C(=O)C(C(CCCCCC(=O)O)c2ccccc2)=C(C)C1=O (stereo not drawn) [Seratrodast] + CCOc1ccccc1-n1c(C(C)N2CCN(C(=O)COc3ccc(Cl)cc3)CC2)nc2ccccc2c1=O [erastin],0.851
